# Source: PubChem BioAssay AID504850 (National Center for Advancing Translational Sciences (NCATS), 2011)
# The whole screen tested about 2,300 compounds, of which about 1,200 (52%) were called active. Inconclusive results (about 34%) are left out. Calls come from the whole dose curve; as a rule, active = well fitted inhibition curve with a large enough effect; inconclusive = small, poorly fitted or top-dose-only effect, or effect the other way; inactive = no such curve, though single readings can be large or run the other way. So high a share suggests a set chosen from earlier hits. The list shows a part of the results.
# Experiment: Confirmation screen for delayed death inhibitors of the malarial parasite plastid, 48 hour incubation; note: nearly all actives have a fitted effect of over 65% in size
# Conditions: P. falciparum-infected erythrocytes, luciferase growth; series mostly up to 28.7 µM
# From the text: The goal of this screen is to discover new antimalarial compounds that act by inhibiting the development of the apicoplast in the malarial parasite Plasmodium falciparum. The biochemical processes that make this organelle essential for erythrocytic stage parasites are not well understood. However, antibiotics, such as azithromycin and tetracycline, which target the apicoplast translational machinery, have a potent antimalarial effect. […] We have developed a cell-based assay that measures parasite growth based on the expression of an integrated copy of a firefly luciferase reporter. To detect small molecules that cause this "delayed death phenotype, erythrocytes infected with the luciferase-expressing parasites were incubated with compounds for either one or two generations, corresponding to 48 and 96 hours, respectively. Compounds that inhibit parasite growth in the second generation, but not the first, should be enriched in antimalarials that target the apicoplast. Growth inhibition is detected by a decrease in luciferase activity. MLPCN Grant: R21 NS059500 Assay Provider: David Fidock and Eric Ekland, Columbia University Keywords: NIH Roadmap, MLPCN, MLI, MLSMR, qHTS, NCGC, qHTS, malaria, luciferase, viability
# Four microliters of culture medium (RPMI 1640 with 0.5% w/v Albumax (GIBCO), 24 mM sodium bicarbonate and 10 ug/mL gentamycin) were dispensed by a Multi-drop Combi into white solid 1536-well plates (Grenier) and 23 nL compound was added by a pin tool. Four microliters of infected erythrocytes (2% hematocrit, 0.1% parasitemia final concentration) in culture medium were dispensed and the plates incubated for 48 hours at 37 C in 5% CO2. Two microliters of luciferase detection reagent was added and luminescence was detected by a ViewLux (PerkinElmer) reader.
# Potency is the fitted concentration of half-maximal effect.
row,SMILES,Potency
1,Cc1cccc(-c2c(NC(=O)c3ccco3)oc3ccc(Cl)cc3c2=O)c1,inactive
2,CC(=O)O[C@@]12CO[C@@H]1C[C@H](O)[C@@]1(C)C(=O)[C@H](O)C3=C(C)[C@@H](OC(=O)C(O)[C@@H](NC(=O)OC(C)(C)C)c4ccccc4)C[C@@](O)([C@@H](OC(=O)c4ccccc4)[C@H]21)C3(C)C (some centres undefined),0.141 µM (active)
3,COc1ccc(Cl)cc1NC(=O)C(=O)NCc1ccncc1,inactive
4,Cc1cc(Cl)cc(C)c1OCCn1ccnc1,12.6 µM (active)
5,Cc1c(/C=N/NC(=O)c2cccs2)c2ccccc2n1Cc1ccccc1Cl,4.47 µM (active)
6,CCOC(=O)c1ccc2c(c1)n(CC)c(/C=C/N(C)c1ccccc1)[n+]2CC,0.447 µM (active)
7,CCN(CC)C1=N/C(=C\c2ccc(OC)cc2)C(=O)N1c1ccccc1,14.1 µM (active)
8,COc1cccc(NC(=O)C2CCN(S(=O)(=O)c3ccc4[nH]c(=O)oc4c3)CC2)c1,inactive
9,Cc1ccccc1C(=O)N1CCN(c2ccc(NC(=O)c3ccc([N+](=O)[O-])o3)cc2)CC1,10 µM (active)
10,CN1C(=O)Cc2cc(S(=O)(=O)N3CCN(c4cccc(C(F)(F)F)c4)CC3)ccc21,11.2 µM (active)
11,CCN1CCN(c2ccc(NC(=O)c3ccc([N+](=O)[O-])o3)cc2Cl)CC1,7.94 µM (active)
12,CCc1ccc(NC2=CC(=O)C(=O)c3ccccc32)cc1,0.501 µM (active)
13,Clc1cccc(Cl)c1C[n+]1ccc2ccccc2c1,2.82 µM (active)
14,NC(=O)COc1ccc(C(=O)/C=C2/C(=O)Nc3ccccc32)cc1,inactive
15,Cc1ccc(S(=O)(=O)Nc2cccc3ncccc23)s1,5.01 µM (active)
16,CCCSc1ccc(-c2nn(-c3ccccc3)cc2/C=C(/C#N)C(=O)NCCCOC)cc1,5.62 µM (active)
17,CCc1nc(Nc2ccncc2)c2oc3ccccc3c2n1,10 µM (active)
18,C#CCOCCOCCOCCNc1nc(N2CCN(C(=O)Cn3cc(CC(C)O)nn3)CC2)nc(N2CCN(C(=O)[C@H](C)n3cc(CCCN=C(N)N)nn3)CC2)n1 (some centres undefined),inactive
19,COc1ccc(/C=C/C(=O)c2ccc([N+](=O)[O-])o2)cc1OC,11.2 µM (active)
20,O=C1/C(=C/c2ccccc2F)SC(=S)N1CC(=O)N1CCCCC1c1cccnc1 (centres undefined),14.1 µM (active)
21,Cc1ccn2c(NC3CCCC3)c(-c3ccccn3)nc2c1,7.08 µM (active)
22,Nc1[nH]nc2nc(NCc3ccccc3)c3c(c12)CCN(Cc1ccccc1)C3,15.8 µM (active)
23,CCC1CCCCN1CCCNC(=O)Cn1c(=O)c2cccn2c2cccnc21 (centres undefined),inactive
24,Cc1c(CCO)sc[n+]1CC(=O)OCCC12CC3CC(CC(C3)C1)C2,8.91 µM (active)
